From PubChem BioAssay
An excerpt weighted towards active compounds, which were near 4.5% of everything screened.
tim10-1 inh – inhibits growth of tim10-1 mutant yeast | 2.2% of 330,000 active | inhibition, % at 20 µM | S. cerevisiae tim10-1 ts strain growth, BacTiter-Glo, 24 h | AID 463190;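 active = inhibition of at least 40%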;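 also: mutant grown at 25 °C; 0% = DMSO wells with yeast and 100% = wells holding no yeast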
PfHsp90 yeast 2 – reduces growth (ATP signal) of yeast expressing P. falciparum Hsp90 | S. cerevisiae expressing PfHsp90, BacTiter-Glo ATP, 48 h; yeast lacking PDR1 and PDR3 efflux regulators | inhibition, % at 9.4 µM | 0.32% of 310,000 active;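 active = every replicate shows inhibition above about 80%, whatever the replicate mean, limit read from the data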;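 also: 0% = DMSO neutral controls and 100% = 20 µM radicicol positive controls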
TIM10 inh – inhibits growth of TIM10 yeast strain. S. cerevisiae TIM10 strain growth, BacTiter-Glo luminescence, 24 h. inhibition, % at 10 µM. 1.4% of 330,000 active;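 active = inhibition of 40% or more at the single tested concentration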;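 also: wild-type TIM10 isogenic control strain grown at permissive 25 °C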
tim23-1 inh – growth inhibitors of tim23-1 mutant yeast; 1.3% of 330,000 active; AID 463212; S. cerevisiae tim23-1 growth, BacTiter-Glo luminescence, 24 h; inhibition, % at 20 µM;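 active = growth inhibition of the mutant yeast at or above 50%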;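 also: temperature-sensitive mutant grown at 25 °C; plate controls were DMSO-treated mutant yeast for no effect and medium wells lacking yeast for full effect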
NLRP3 yeast inh – inhibitors of NALP3 inflammasome in yeast; Yeast reconstituted NLRP3/ASC/caspase-1, beta-gal luminescence, 24 h; inhibition, % at 10 µM; 0.39% of 330,000 active;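 active = inhibition of 50% or more; inactive = inhibition below 50%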;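 also: plate controls were induced DMSO wells for no effect and uninduced yeast grown without galactose for full effect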
SKKanGAS inh – blocks kanamycin growth of S. pyogenes SKKanGAS strain | AID 1662 | inhibition, % at 7.5 µM | 1.3% of 300,000 active | BacTiter-Glo, 6 h;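 active = mean replicate score, as percent of positive control median, at least 50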;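 also: strain carries kanamycin resistance gene driven by streptokinase promoter and grows in 40 µg/ml kanamycin; loss of luminescence reflects streptokinase promoter inhibition or plain growth inhibition; 0% = median of DMSO wells and 100% = positive control at its reference dose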
tim10-1 confirm – tim10-1 yeast growth inhibition, confirmed. 56% of 7,400 active. inhibition, % at 20 µM. S. cerevisiae tim10-1 ts strain growth, BacTiter-Glo, 24 h. shares compounds with tim10-1 inh;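 active = inhibition of yeast growth at or above a set limit in either of two repeat tests at 20 µM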;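 also: tim10-1 mutant grown at permissive 25 °C to find synthetic lethal compounds; 0% = DMSO yeast wells and 100% = medium wells without yeast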
tim10 confirm – confirmation of TIM10 yeast growth inhibitors | shares compounds with TIM10 inh | S. cerevisiae tim10 strain growth, BacTiter-Glo luminescence, 24 h | inhibition, % at 10 µM | 63% of 4,600 active | AID 463215;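 active = inhibition of yeast growth at or above a set limit in either of two replicates at 10 µM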;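 also: this counterscreen used the strain with wild-type TIM10; 0% = yeast with DMSO and 100% = medium wells lacking yeast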
tim23-1 confirm – confirmation of tim23-1 mutant yeast growth inhibitors. inhibition, % at 20 µM. 83% of 4,400 active. AID 463218. S. cerevisiae tim23-1 growth, BacTiter-Glo luminescence, 24 h. shares compounds with tim23-1 inh;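 active = inhibition above about 39% in either of two replicate wells at 20 µM, limit read from the data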;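 also: temperature-sensitive tim23-1 mutant grown at 25 °C; 0% = DMSO wells with yeast and 100% = medium wells without yeast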
The depositor's hits bear a star.

For Cc1cc(N)n2ncc(-c3ccc(Cl)cc3)c2n1 the results were tim10-1 inh 52.8*, PfHsp90 yeast 2 24.1, TIM10 inh 22.5, tim23-1 inh 70.5*, NLRP3 yeast inh 27.7, SKKanGAS inh -6.3, tim10-1 confirm 40.5* and tim23-1 confirm 20.8*.
`O=C1C2C3C=CC(CC3)C2C(=O)N1c1cccc(C(F)(F)F)c1` (configuration not stated) gave tim10-1 inh 9.1, PfHsp90 yeast 2 -4.3, TIM10 inh 0.0, tim23-1 inh 20.3, NLRP3 yeast inh 12.5 and SKKanGAS inh 1.2.
Screening CCc1ccc(NSc2ccccc2[N+](=O)[O-])cc1 returned tim10-1 inh 53.8*, PfHsp90 yeast 2 -7.7, TIM10 inh 36.2, tim23-1 inh 52.2*, NLRP3 yeast inh 26.9, SKKanGAS inh 76.0*, tim10-1 confirm 42.9* and tim23-1 confirm 58.0*.
O=C(NC(=S)NC1CCCc2ccccc21)c1ccco1 (configuration not stated) was read as tim10-1 inh 51.4*, PfHsp90 yeast 2 -9.3, TIM10 inh 42.7*, tim23-1 inh 51.7*, NLRP3 yeast inh -21.1, SKKanGAS inh 14.3, tim10-1 confirm 41.0*, tim10 confirm 42.6* and tim23-1 confirm 57.7*.
`O=C1c2ccccc2C(=O)N1CC1c2ccccc2CCN1C(=O)C1CCCCC1` (configuration not stated) gave tim10-1 inh 22.4, PfHsp90 yeast 2 15.6, TIM10 inh 6.0, tim23-1 inh 37.6, NLRP3 yeast inh 13.4 and SKKanGAS inh -0.9.
CCN(Cc1ccccc1)C(c1ccccn1)c1nnnn1C1CCCCC1 (configuration not stated) was read as tim10-1 inh 41.9*, PfHsp90 yeast 2 16.1, TIM10 inh 60.5*, tim23-1 inh 62.0*, NLRP3 yeast inh 8.7, SKKanGAS inh -17.4, tim10-1 confirm 51.1*, tim10 confirm 62.0* and tim23-1 confirm 64.6*.
`Cc1cccc(Cc2cnc(NC(=O)C3=NCCN3)s2)c1` gave tim10-1 inh 20.8, TIM10 inh -4.1, tim23-1 inh -6.4, NLRP3 yeast inh -5.5 and SKKanGAS inh 3.2.
For O=C(Nc1ccc(Cl)cc1)N(Cc1nc2ccccc2c(=O)[nH]1)Cc1cccs1 the results were tim10-1 inh 33.5, PfHsp90 yeast 2 12.5, TIM10 inh 7.5, tim23-1 inh 25.6, NLRP3 yeast inh 13.6 and SKKanGAS inh 6.3.
`O=[N+]([O-])c1ccc(C=Nc2cccc3ccccc23)s1` gave tim10-1 inh 76.7*, PfHsp90 yeast 2 103.1*, TIM10 inh 14.1, tim23-1 inh 78.8*, NLRP3 yeast inh 22.8, SKKanGAS inh 11.6, tim10-1 confirm 77.0* and tim23-1 confirm 69.7*.
CCN1CCN(CCCNC(=O)c2ccc(/C=C3/Oc4ccccc4N(Cc4cccc(C)c4)C3=O)cc2)CC1 was read as tim10-1 inh 48.9*, PfHsp90 yeast 2 35.2, TIM10 inh -1.8, tim23-1 inh 57.0*, NLRP3 yeast inh 11.8, SKKanGAS inh 12.3, tim10-1 confirm 6.8 and tim23-1 confirm 48.4*.
COc1ccc(C(=O)NC(=S)NCc2ccccc2)cc1 was read as tim10-1 inh 34.3, PfHsp90 yeast 2 -53.8, TIM10 inh 21.0, tim23-1 inh 40.2, NLRP3 yeast inh 17.3 and SKKanGAS inh -5.8.
`O=C(O/N=C(\c1ccccc1)c1ccncc1)c1ccccc1F` gave tim10-1 inh 50.1*, PfHsp90 yeast 2 6.5, TIM10 inh 29.6, tim23-1 inh 50.5*, NLRP3 yeast inh 9.8, SKKanGAS inh -6.1, tim10-1 confirm 37.2* and tim23-1 confirm 61.0*.
COc1ccccc1Nc1nc(NCCCN(C)C)nc(N)c1[N+](=O)[O-] was read as tim10-1 inh 12.2, PfHsp90 yeast 2 -9.6, TIM10 inh -2.3, tim23-1 inh 10.5, NLRP3 yeast inh 0.5 and SKKanGAS inh 1.4.
Screening O=C(NCc1ccccc1)c1ccc(NC(=O)C2CCCCC2)cc1 returned PfHsp90 yeast 2 19.1.
Screening C/C(=N/Nc1nc(-c2ccccc2)cc(-c2ccc(F)cc2)n1)c1cccc(N)c1 returned tim10-1 inh 46.5*, PfHsp90 yeast 2 -25.2, TIM10 inh 51.6*, tim23-1 inh 54.6*, NLRP3 yeast inh 2.6, SKKanGAS inh 14.6, tim10-1 confirm 44.4*, tim10 confirm 0.1 and tim23-1 confirm 53.4*.
Screening COc1ccc2c(c1)nc(CN1CCN(CCO)CC1)n2C returned tim10-1 inh 7.0, PfHsp90 yeast 2 -4.6, TIM10 inh -1.4, tim23-1 inh 1.8, NLRP3 yeast inh 11.8 and SKKanGAS inh -14.8.
COc1ccc(-c2nnc(OC)c3ccccc23)cc1 was read as tim10-1 inh 22.4, PfHsp90 yeast 2 -1.2, TIM10 inh -14.3, tim23-1 inh 41.1, NLRP3 yeast inh 39.2 and SKKanGAS inh -4.2.
`Cc1cccc2nc(CSc3ccccc3N)cn12` gave tim10-1 inh 3.2, PfHsp90 yeast 2 -4.1, TIM10 inh 3.1, tim23-1 inh -8.3, NLRP3 yeast inh 5.0 and SKKanGAS inh -11.7.
COc1ccc(SN=C2C(C)=CC(=O)C=C2C)cc1 was read as tim10-1 inh 70.9*, PfHsp90 yeast 2 91.2*, TIM10 inh 91.3*, tim23-1 inh 75.0*, NLRP3 yeast inh 10.9, SKKanGAS inh -0.6, tim10-1 confirm 73.0*, tim10 confirm 96.4* and tim23-1 confirm 74.5*.
Screening CCCCn1cnc2c(SCc3ccccc3Cl)nc(N)nc21 returned PfHsp90 yeast 2 -17.6.
For Oc1c(Br)cc(Br)cc1CNc1ccc(F)cc1 the results were tim10-1 inh 34.6, PfHsp90 yeast 2 7.8, TIM10 inh 22.4, tim23-1 inh 21.1, NLRP3 yeast inh 36.6 and SKKanGAS inh inconclusive.
For Cc1ccc(C)c(C(=O)O/N=C(\N)c2ccc(Br)cc2)c1 the results were tim10-1 inh 56.8*, PfHsp90 yeast 2 -3.9, TIM10 inh 86.8*, tim23-1 inh 86.0*, NLRP3 yeast inh 32.7, SKKanGAS inh 2.8, tim10-1 confirm 33.3*, tim10 confirm 87.3* and tim23-1 confirm 60.6*.
O=[N+]([O-])c1ccc(Nc2ccccc2)c2nonc12 was read as tim10-1 inh 48.5*, PfHsp90 yeast 2 -12.8, TIM10 inh 44.7*, tim23-1 inh 59.6*, NLRP3 yeast inh 21.8, SKKanGAS inh 3.9, tim10-1 confirm 37.1*, tim10 confirm 39.5* and tim23-1 confirm 66.7*.
`CCOC(=O)c1ccc(NC(=S)NC(=O)C2CCCC2)cc1` gave tim10-1 inh 47.6*, PfHsp90 yeast 2 -21.6, TIM10 inh 40.7*, tim23-1 inh 58.5*, NLRP3 yeast inh 26.7, SKKanGAS inh 7.7, tim10-1 confirm 36.0*, tim10 confirm 52.5* and tim23-1 confirm 44.3*.
